The text below walks through data of PubChem BioAssay (Tox21).

Assay [1] can be described thus: qHTS assay to identify small molecule agonists of the estrogen receptor beta (ER-beta) signaling pathway - cell viability counter screen (AID 1259380; active = well fitted curve in the direction sought with a large enough effect in the repeat runs; an effect the other way counts as inactive or inconclusive; note: nearly all actives have a fitted effect of over 30% in size; note: potency is the fitted concentration of half-maximal effect). The conditions noted are these: ER-beta-bla HEK293T viability, CellTiter-Glo luminescence, 16 h; series mostly up to 92.4 µM. In outline: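 HEK293T ER-beta-UAS-bla; 2% CS-FBS; 6 hr pre-plate, 16 hr cpd at 37C/5% CO2; LiveBLAzer read first, then CellTiter-Glo 30 min RT, luminescence.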
For orientation: In qHTS, concentration-response curves come from the screen itself.

The nature of assay [2]: qHTS assay to identify small molecule antagonists of the estrogen receptor beta (ER-beta) signaling pathway - cell viability counter screen (AID 1259382; active = well fitted curve in the direction sought with a large enough effect in the repeat runs; an effect the other way counts as inactive or inconclusive; note: nearly all actives have a fitted effect of over 55% in size; note: potency is the fitted concentration of half-maximal effect). The conditions noted are these: ER-beta-UAS-bla HEK293T viability, CellTiter-Glo luminescence, 16 h; series mostly up to 92.4 µM. In outline:
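Cells: ER-beta-UAS-bla HEK293T, 2,000/well, 2% CS-FBS, 6 hr settle. Cpd + E2 (1nM final), 16 hr, 37C/5% CO2. Bla FRET substrate 2 hr RT, then CellTiter-Glo 30 min RT, luminescence.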

The nature of assay [3]: qHTS assay to identify small molecule agonists or antagonists of the thyroid stimulating hormone receptor (TSHR) signaling pathway - wild type cell line counter screen (AID 1259384). Particulars: HEK293 wild type, cAMP HTRF counter-screen; series mostly up to 92.4 µM. The method in brief:
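Wild-type Hek293 cells, 800/well, 18 h at 37C, then compound with Ro20-1724 for 30 min RT. cAMP by HTRF (cAMP-d2/anti-cAMP cryptate), 1 h RT, fluorescence read. 15 concentrations, triplicates.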

The target of assay [4] is Thyrotropin receptor (Homo sapiens) (UniProt P16473). The experiment in a line: qHTS assay to identify small molecule antagonists of the thyroid stimulating hormone receptor (TSHR) signaling pathway (AID 1259385). Note: nearly all actives have a fitted effect of over 20% in size. Note: potency is the fitted concentration of half-maximal effect. Particulars: TSHR-HEK293 cAMP HTRF, TSH-stimulated antagonist mode; series mostly up to 92.4 µM. In outline:
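TSHR-HEK293 cells (800/well) plated 18 h, then compounds with Ro20-1724 and TSH at 1.5 ng/mL final, 30 min at room temperature. cAMP quantified by HTRF (cAMP-d2/anti-cAMP-cryptate, 1 h); 15 concentrations in triplicate.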

Assay [5] deals with Estrogen receptor (Homo sapiens) (UniProt P03372). The experiment in a line: qHTS assay to identify small molecule agonists of the estrogen receptor alpha (ER-alpha) signaling pathway in the presence of an antagonist (AID 1259383). Note: nearly all actives have a fitted effect of over 15% in size. Note: potency is the fitted concentration of half-maximal effect. The conditions noted are these: VM7Luc4E2 cells, ERE-luciferase, +ICI-182,780, 22 h; series mostly up to 92.4 µM. The method in brief: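 VM7Luc4E2, endog. ER-alpha + 4×ERE-luc; charcoal-stripped FBS, phenol red-free, 5 d; 24hr plating; +10.0nM ICI-182,780 (final); cpds 15 conc, 22hr, 37C/5% CO2; ONE-Glo luminescence.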

The target of assay [6] is Progesterone receptor (Homo sapiens) (UniProt P06401). The experiment in a line: qHTS assay to identify small molecule agonists of the progesterone receptor (PR) signaling pathway (AID 1346784). Note: nearly all actives have a fitted effect of over 30% in size. Particulars: PR-UAS-bla HEK293T, beta-lactamase FRET ratio, 16 h; series mostly up to 92.4 µM. The method in brief: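 Fluorescence from LiveBLAzer B/G FRET substrate cleavage (2 hr, RT) reported PR activation in PR-UAS-bla HEK 293T cells treated 16 hr at 37C/5% CO2 with compounds; medium contained 2% charcoal-stripped FBS.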

Assay [7] can be described thus: qHTS assay to identify small molecule agonists of the estrogen receptor alpha (ER-alpha) signaling pathway in the presence of an antagonist - cell viability counter screen (AID 1259386; active = well fitted curve in the direction sought with a large enough effect in the repeat runs; an effect the other way counts as inactive or inconclusive;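 note: cells exposed to compounds for 22 h at 37 °C before the viability read; nearly all actives have a fitted effect of over 30% in size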; note: potency is the fitted concentration of half-maximal effect). The conditions noted are these: VM7Luc4E2 viability, CellTiter-Fluor fluorescence, 22 h; series mostly up to 92.4 µM. In outline:
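VM7Luc4E2, stripped-serum pre-culture 5 d; 24hr plating; +ICI-182,780 10.0nM final; cpds 15 conc, 22hr, 37C/5% CO2; CellTiter-Fluor added at 21hr, fluorescence 1hr later.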

Assay [8] has as its target Progesterone receptor (Homo sapiens) (UniProt P06401). The experiment in a line: qHTS assay to identify small molecule antagonists of the progesterone receptor (PR) signaling pathway (AID 1346795; active = well fitted inhibition curve with a large enough effect in the signal ratio in the repeat runs, not every such curve was filed as active; the % refers to the signal ratio; note: potency is the fitted concentration of half-maximal effect). Particulars: PR-UAS-bla HEK293T, beta-lactamase FRET ratio, 16 h; series mostly up to 92.4 µM. In outline:
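Fluorescence intensity measured 2 hr after adding beta-lactamase FRET substrate to PR-UAS-bla HEK293T cells that had been co-treated 16 hr with compound and 1 nM R5020 (final concentration) in 2% charcoal-stripped FBS.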

Inconclusive results are not listed. Active and inactive are the calls of the source. Unless noted, calls come from the whole dose curve.

Progesterone receptor (Homo sapiens), sequence (P06401 whole entry, looked up): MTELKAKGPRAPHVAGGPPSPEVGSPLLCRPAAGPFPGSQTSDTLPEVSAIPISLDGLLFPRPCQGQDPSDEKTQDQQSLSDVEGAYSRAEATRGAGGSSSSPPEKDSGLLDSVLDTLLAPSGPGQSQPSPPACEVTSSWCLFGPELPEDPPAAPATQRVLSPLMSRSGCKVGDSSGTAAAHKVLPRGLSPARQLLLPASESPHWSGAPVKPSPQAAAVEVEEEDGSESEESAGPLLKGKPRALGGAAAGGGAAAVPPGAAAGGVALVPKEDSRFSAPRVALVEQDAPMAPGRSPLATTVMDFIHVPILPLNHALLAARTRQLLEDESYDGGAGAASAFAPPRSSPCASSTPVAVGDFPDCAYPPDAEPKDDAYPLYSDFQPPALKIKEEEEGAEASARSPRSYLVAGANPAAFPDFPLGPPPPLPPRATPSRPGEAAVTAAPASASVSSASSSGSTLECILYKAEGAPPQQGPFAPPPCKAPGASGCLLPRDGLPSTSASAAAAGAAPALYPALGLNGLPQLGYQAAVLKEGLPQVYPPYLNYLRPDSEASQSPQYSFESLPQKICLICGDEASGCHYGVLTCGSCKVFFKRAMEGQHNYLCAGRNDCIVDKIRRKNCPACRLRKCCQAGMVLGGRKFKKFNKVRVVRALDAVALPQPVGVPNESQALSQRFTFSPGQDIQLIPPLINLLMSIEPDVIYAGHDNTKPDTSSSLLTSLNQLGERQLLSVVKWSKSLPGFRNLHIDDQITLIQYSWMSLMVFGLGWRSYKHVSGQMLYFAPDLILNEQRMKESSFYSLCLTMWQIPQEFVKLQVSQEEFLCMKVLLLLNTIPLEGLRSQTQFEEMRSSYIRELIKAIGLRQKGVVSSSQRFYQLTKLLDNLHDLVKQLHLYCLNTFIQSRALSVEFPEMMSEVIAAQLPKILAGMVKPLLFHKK
Estrogen receptor (Homo sapiens), sequence (P03372 whole entry, looked up): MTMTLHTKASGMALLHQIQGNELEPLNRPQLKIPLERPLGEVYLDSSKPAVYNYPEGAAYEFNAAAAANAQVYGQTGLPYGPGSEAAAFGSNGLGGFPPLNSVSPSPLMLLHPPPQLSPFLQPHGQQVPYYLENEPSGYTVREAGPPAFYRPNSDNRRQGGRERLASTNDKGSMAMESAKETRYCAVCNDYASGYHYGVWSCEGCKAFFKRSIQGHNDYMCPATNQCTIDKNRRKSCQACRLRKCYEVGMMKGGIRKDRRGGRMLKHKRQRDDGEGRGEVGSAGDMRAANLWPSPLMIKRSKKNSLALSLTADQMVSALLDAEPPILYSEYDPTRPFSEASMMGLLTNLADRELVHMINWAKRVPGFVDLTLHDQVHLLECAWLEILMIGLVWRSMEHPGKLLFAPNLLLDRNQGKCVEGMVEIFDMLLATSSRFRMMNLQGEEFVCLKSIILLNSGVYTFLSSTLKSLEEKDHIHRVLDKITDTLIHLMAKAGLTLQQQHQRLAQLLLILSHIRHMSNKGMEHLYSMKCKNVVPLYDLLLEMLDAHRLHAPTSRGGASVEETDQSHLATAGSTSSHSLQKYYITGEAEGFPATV
Thyrotropin receptor (Homo sapiens), sequence (P16473 whole entry, looked up): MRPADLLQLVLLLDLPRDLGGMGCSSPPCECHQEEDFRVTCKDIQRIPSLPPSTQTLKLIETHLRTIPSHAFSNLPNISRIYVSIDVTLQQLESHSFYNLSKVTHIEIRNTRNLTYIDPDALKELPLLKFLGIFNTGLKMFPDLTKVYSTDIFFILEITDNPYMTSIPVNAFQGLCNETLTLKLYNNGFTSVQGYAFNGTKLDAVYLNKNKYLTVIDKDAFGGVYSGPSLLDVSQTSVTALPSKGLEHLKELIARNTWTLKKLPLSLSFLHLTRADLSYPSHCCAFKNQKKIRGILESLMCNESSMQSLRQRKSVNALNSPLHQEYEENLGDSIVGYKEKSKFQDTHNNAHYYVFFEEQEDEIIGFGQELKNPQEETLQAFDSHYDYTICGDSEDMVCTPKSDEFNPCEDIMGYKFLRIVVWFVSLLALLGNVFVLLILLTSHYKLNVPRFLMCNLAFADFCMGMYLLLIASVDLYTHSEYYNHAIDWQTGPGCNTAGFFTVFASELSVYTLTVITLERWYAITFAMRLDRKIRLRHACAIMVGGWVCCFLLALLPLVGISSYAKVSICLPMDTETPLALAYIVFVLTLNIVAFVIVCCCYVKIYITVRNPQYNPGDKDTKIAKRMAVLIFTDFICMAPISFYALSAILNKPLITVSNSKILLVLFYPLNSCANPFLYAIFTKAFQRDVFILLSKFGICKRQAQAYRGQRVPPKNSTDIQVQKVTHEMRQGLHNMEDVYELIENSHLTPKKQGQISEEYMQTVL

As for `Cc1c(Cl)c(=O)oc2cc(O)ccc12`, the Potency entry in assay [1], in assay [2], in assay [3] and in assay [4] was “inactive” each time.

`CC/C(=C(/c1ccc(O)cc1)c1ccc(OCCN(C)C)cc1)c1ccccc1`: the Potency in assay [1] was 32 µM (active); in assay [2], 28.5 µM (active). The Potency result in assay [3] and in assay [4] was “inactive” each time.

Consider `CCCOC(=O)c1ccc(O)cc1`, for which the Potency in assay [5] was 47.5 µM (active). Further, the Potency result in assay [3] was “inactive”. In addition, the result in assay [6] was inactive.

As for `CN1CCN(CCCN2c3ccccc3Sc3ccc(C(F)(F)F)cc32)CC1`, the Potency in assay [1] is 15 µM (active); in assay [2], 21.1 µM (active); in assay [4], 26.6 µM (active). Also, in assay [3], the Potency entry was “inactive”.

For the compound `CC(Cc1ccc(O)c(O)c1)C(C)Cc1ccc(O)c(O)c1` (stereo not given), the Potency result in assay [5], in assay [3], in assay [4] and in assay [7] was “inactive” in each case. For the same compound, the result in assay [6] was inactive. In addition, the Potency in assay [8] is 61.1 µM (active).

Take `CC(=O)Nc1ccc(N=Nc2cc(C)ccc2O)cc1`: the Potency entry in assay [1], in assay [2] and in assay [5] was “inactive” in each case. For the same compound, the Potency in assay [7] was 15.4 µM (active); in assay [8] it was 48.6 µM (active). Further, the result in assay [6] was inactive.

In the case of `CC(C)c1ccc2sc3ccccc3c(=O)c2c1`, the Potency result in assay [2], in assay [3] and in assay [7] was “inactive” in each case. For the same compound, the figures for the Potency in assay [5] and in assay [4] were 1.37 µM (active) and 54.5 µM (active), respectively. The result in assay [6] was inactive.

Regarding `NCc1ccco1`, the Potency entry in assay [1], in assay [2], in assay [3], in assay [4], in assay [7] and in assay [8] was “inactive” each time. Besides, the outcome in assay [6] was inactive.

With `CCOc1ccc([N+](=O)[O-])cc1`, the Potency result in assay [2] and in assay [7] was “inactive” in each case. For the same compound, the Potency in assay [5] was 24.7 µM (active); in assay [8] it was 27.7 µM (active).

Consider `CC1=C(/C=C/C(C)=C/C=C/C(C)=C\C(=O)O)C(C)(C)CCC1`, for which the Potency in assay [1] was 9.72 µM (active). Moreover, the Potency entry in assay [2], in assay [5], in assay [7] and in assay [8] was “inactive” in each case. Further, in assay [6], the outcome was inactive.

Regarding `CCCCCCCCCCCCN1CCCC1=O`, the figures for the Potency in assay [1], in assay [2] and in assay [8] were 48.6 µM (active), 54.5 µM (active) and 48.6 µM (active), respectively. Moreover, the Potency result in assay [5], in assay [3] and in assay [7] was “inactive” throughout. In addition, the outcome in assay [6] was inactive.

With `O[Si](c1ccccc1)(c1ccccc1)c1ccccc1`, in assay [1], the Potency was 48.6 µM (active). The Potency entry in assay [5], in assay [3], in assay [4] and in assay [7] was “inactive” in each case. The outcome in assay [6] was inactive.

As for `O=C(CCCCCCCCc1cccnc1)N1CCC(C=C(c2ccccc2)c2ccccc2)CC1`, the Potency in assay [1] was 21.7 µM (active); in assay [2], 24.3 µM (active); in assay [8], 21.7 µM (active). In addition, the Potency result in assay [3] and in assay [4] was “inactive” throughout.

Regarding `Nc1ccc(Oc2cccc(Oc3ccc(N)cc3)c2)cc1`, the Potency entry in assay [2], in assay [5], in assay [3], in assay [4] and in assay [7] was “inactive” each time. For the same compound, the result in assay [6] was inactive. Moreover, the Potency in assay [8] was 30.6 µM (active).
